# Source: PubChem BioAssay (National Center for Advancing Translational Sciences (NCATS))
# Lamin A splicing = changes lamin A minigene splicing in HeLa cells; HeLa LMNA splicing GFP/RFP minigene ratio, 48 h; Potency, µM (highest dose often 46.1 µM), for the others: top-dose ratio change, negative = inhibition, most hits filed as inhibitors; hit rate 0.01% among 200,000; active means well fitted inhibition curve with a large enough effect in the signal ratio, with a control signal flat, not every such curve was filed as active; inconclusive means small, poorly fitted or top-dose-only effect, or effect the other way, or a change in a side signal; the % refers to the signal ratio; further: potency means the concentration at half of the fitted maximal effect
#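 S3 HeLa stable clones carrying a lamin A-EGFP splicing minigene plus DsRed2 were seeded at 600 cells/well in Opti-MEM with 2% FBS, pin-dosed and incubated 48 h at 37°C. Acumen cytometry (488 nm) gave the GFP/RFP total-intensity ratio.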
# PNC inhibitor = inhibitors of perinucleolar compartment assembly; PC3M PTB-GFP, PNC prevalence imaging, 16 h; hits give low values; activity change (PNC), negative = inhibition, % at 10 µM; hit rate 3.1% among 140,000; AID 2417;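 active means readout at or below -70, meaning at least 70% loss of cells showing the perinucleolar compartment, a nuclear body marking cancer cells; inconclusive means readout between -30 and a set limit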;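 further: plate controls were DMSO wells for no effect and camptothecin positive control wells for full effect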
#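 Read-out is percentage of cells bearing a perinucleolar compartment, from automated 20x imaging of fixed, Hoechst-stained PC3M PTB-GFP cells. Cells were seeded 4 h, then exposed 16 h to compound (23 nl of library stock) in duplicate plates.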
# IMPase cell inh = cell-permeable inhibitors of inositol monophosphatase (IMPase); CHO-M1 cells, IP1 accumulation, HTRF TR-FRET ratio; inhibition (IP1 accumulation), % at 46.1 µM; 120,000 tested, under 10 active; active means well fitted curve in the direction sought with a large enough effect in the signal ratio, not every such curve was filed as active; inconclusive means small, poorly fitted or top-dose-only effect, or a change in a side signal; inactive means no such curve, though single readings can be large or run the other way; the % refers to the signal ratio;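 further: cells stimulated with carbachol in lithium chloride buffer; plate controls were DMSO basal wells for no effect and reference inhibitor wells for full effect; higher means more IMPase inhibition seen as more IP1 and lower FRET ratio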
# Target sequence (P97697 whole entry, looked up): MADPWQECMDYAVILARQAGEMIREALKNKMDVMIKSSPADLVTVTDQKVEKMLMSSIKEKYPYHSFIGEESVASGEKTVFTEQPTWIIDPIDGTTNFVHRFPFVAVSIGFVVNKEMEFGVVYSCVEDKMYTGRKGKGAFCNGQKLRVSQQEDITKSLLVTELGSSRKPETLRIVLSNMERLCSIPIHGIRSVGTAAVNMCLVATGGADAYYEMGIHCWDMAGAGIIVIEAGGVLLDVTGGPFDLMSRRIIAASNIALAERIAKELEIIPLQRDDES
#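 Elevated IP1 in lysates lowers TR-FRET signal (665/620 ratio and 620 channel reported). Cells were CHO-M1, given carbachol (50 uM as added) plus 50mM LiCl, pH 7.4, 30 min, 37C; compounds titrated up to 46 uM; AC50 by Hill equation.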
# An asterisk follows results filed as active; ? = inconclusive; . = no result given; [ ] = another dose, or the depositor's remark. The sample as a whole holds a higher share of hits than the screen did. Unless noted, on the % scale 0 is the no-effect control and ±100 the full control effect.
SMILES,Lamin A splicing,PNC inhibitor,IMPase cell inh
O=C(CNCC1CCCO1)Nc1ccccc1N1CCOCC1 (stereo not given),11%,-86*,2
Cc1nc2c(=O)[nH]c3ccccc3c2o1,18%[46 µM],.,.
COc1ccc(S(=O)(=O)N(CC(=O)NC(C)c2ccccc2)c2ccc(C)cc2)cc1OC (stereo not given),.,.,-5
Cc1ccc(C)c(NC(=S)NNC(=O)c2csc3c2CCC(C)C3)c1 (stereo not given),?,-113*,-6
Cc1ccccc1N1C(=O)C(Cl)=C(N2CCN(c3ccccc3)CC2)C1=O,7%,-85*,10
CN1CCN(C2=Cc3ccccc3Sc3cc(F)c(Cl)cc32)CC1,-15%,-6,22
CCOc1ccc(OCC)c(NC(=O)CSc2nnnn2CC)c1,-13%,121,4
CC12CCC(c3c(C(=O)O)nn(-c4ccccc4)c31)C2(C)C (stereo not given),-1%,-127*,-6
Cc1cccc(N2CCN(C(=O)c3cnn(-c4cccc(Cl)c4C)c3C3CCNCC3)CC2)c1C,-16%[46 µM],.,.
CCC(CC)C(=O)Nc1cc(=O)n(C)c(=O)n1C,-7%,-12,0
O=C(N/N=C/c1ccc(O)cc1)c1nc(-c2ccccc2)n(-c2ccccc2)n1,15%,-100*,.
CC1CCN(C(c2ccccc2)c2sc3nc(-c4ccco4)nn3c2O)CC1 (stereo not given),2%[46 µM],.,.
Cc1onc(-c2c(Cl)cccc2Cl)c1C(=O)Nn1cnnc1,-3%,-107*,3
Cc1cccc(C(=O)Nc2ccc(O)c3c(=O)cc(-c4ccccc4Cl)oc23)c1,13%,60,.
CCOc1cccc(=O)c2c(C)n(Cc3ccco3)c(C)c12,17%,-100*,6
CN(C)c1ccc(/C=N/NC(=O)C(=O)/C=C2\NC3(CCCC3)Cc3ccccc32)cc1,?,-109*,.
CCCCOc1ccc(S(=O)(=O)Nc2ccc(-c3ccc(N4CCC(C)CC4)nn3)cc2)cc1,-8%[46 µM],.,.
CCN(CC(=O)Nc1c(C(=O)OC)[nH]c2ccc(C)cc12)c1ccc2c(c1)OCO2,1%,-119*,14
Cc1ccc(C(=O)N2CCN(c3cccc(Cl)c3)CC2)cc1C,?,?,6
O=C(NN=C1CCCC1)c1cccs1,-13%,11,.
COc1ccc(N=C2SC(CC(=O)Nc3ccccc3OC)C(=O)N2Cc2ccco2)cc1 (stereo not given),?,-104*,.
COCCCN1C(=O)c2[nH]nc(-c3cc(C)cc(C)c3O)c2C1c1ccc(O)c(OC)c1 (stereo not given),-10%,15,13
CSc1ccccc1C(=O)Nc1cccc(N(C)S(C)(=O)=O)c1,-5%,?,14
COc1cc(/C=N/NC(=O)c2nc(-c3ccccc3)n(-c3ccccc3)n2)ccc1O,-7%,44,10
CC(C)Sc1nnc(Cn2c(=O)sc3ccccc32)n1-c1ccccc1,-2%,-26,-9
SMILES,Lamin A splicing,PNC inhibitor,IMPase cell inh
COC(=O)CN(c1c(C)cccc1C)S(C)(=O)=O,-2%,-86*,-3
CC(C)Sc1nnc(CNC(=O)C23CC4CC(CC(C4)C2)C3)n1Cc1ccccc1,-15%,-17,8
CCc1ccc(-c2nc(SCC(=O)NCCOC)c(-c3ccc(C)cc3)[nH]2)cc1,.,.,1
CCOc1ccc(NC(=O)C(C)n2c(=O)cc(-c3ccccc3)c3c(C)nn(C)c32)cc1 (stereo not given),9%[46 µM],.,.
Cc1ccccc1CS(=O)(=O)c1nnc([C@H](CC(C)C)NC(=O)OC(C)(C)C)o1,?,44,12
CN(C)S(=O)(=O)c1cc(NC(=O)COC(=O)Cc2ccc(Cl)cc2Cl)ccc1Cl,9%,-14,.
Cc1cccc(N2CCC(N=CN(C)C)=N2)c1,-6%[9.22 µM],.,.
COc1ccc(C2NC(=S)NC(C)=C2C(=O)Nc2ccccn2)cc1OC (stereo not given),-7%,?,.
O=C(CSc1nc(O)cc(=O)n1-c1ccccc1)Nc1ccc2c3c(cccc13)CC2,?,16,.
COc1ccccc1N1CCN(C(=O)CN(c2ccccc2OC)S(=O)(=O)c2ccccc2)CC1,-1%,44,10
CNC(=O)C1CCN(Cc2cc3ccccc3n2Cc2cccc(C)c2)CC1,-12%[46 µM],.,.
O=C(CCC1N=C2c3ccccc3N=C(SCC(=O)Nc3cccc(Cl)c3)N2C1=O)NCc1ccco1 (stereo not given),.,.,-1
Cc1nc(C)c(C(=O)C2=C(O)C(=O)N(CCCN(C)C)C2c2ccco2)s1 (stereo not given),6%,-81*,5
Cc1nc2nc(-c3ccccc3)cc(=O)n2[nH]1,6%,?,-3
COCCn1c(-c2ccc(-c3ccc([N+](=O)[O-])cc3Br)o2)nc2c1c(=O)[nH]c(=O)n2CC(C)C,-16%[46 µM],.,.
Cc1cnc(NC(=O)CCNC(=O)c2ccc([N+](=O)[O-])cc2)s1,-9%[46 µM],.,.
CCN(CC)S(=O)(=O)c1ccc(N2C(=O)Nc3ccccc3N2O)cc1,-18%,54,.
COC(=O)c1ccc(C(=O)OC)c(NC(=O)c2cnn3c(C(F)F)cc(-c4ccccc4)nc23)c1,7%[46 µM],.,.
O=C(CCC1CCCCC1)NC1=NCCS1,-3%,-89*,.
CCn1c(SCC(=O)Nc2ccc(C(=O)OC)cc2)nnc1-c1cccs1,12%,?,2
O=S(=O)(Nc1cccc(-c2nc3cccnc3s2)c1)c1ccc2c(c1)OCCO2,?,-20,-3
Cc1cc(C)nc(NC(=O)c2cc([N+](=O)[O-])cc([N+](=O)[O-])c2)n1,-1%,-113*,.
COc1ccc(C2NC(=S)NC(C)=C2C(=O)c2ccccc2)cc1OC (stereo not given),-4%,-86*,6
COCCn1c(C)cc(O)c(C(c2ccccc2)N2CCN(C)CC2)c1=O (stereo not given),17%[46 µM],.,.
Cc1ccnc(NC(=S)NC(=O)c2ccco2)c1,1%,40,-13
SMILES,Lamin A splicing,PNC inhibitor,IMPase cell inh
CCC(=O)N(Cc1ccco1)c1nc(-c2ccc(OC)cc2)cs1,7%,17,17
CC(=O)N1CCN(C(=S)Nc2ccc(Oc3ccccc3)cc2)CC1,6%[9.22 µM],.,.
COCCN(CC(=O)NCc1ccc2c(c1)OCO2)C(=O)CCC(=O)Nc1nccs1,0%,-100*,-10
CCCCSc1nnc2c(n1)OC(c1ccc(C)s1)Nc1ccccc1-2 (stereo not given),.,.,-8
CC#CCN(CC#CC)S(=O)(=O)c1ccc(S(=O)(=O)N2CCOCC2)cc1,-3%,-105*,1
Cc1ccccc1Cn1c(=O)n(CC2CCC(C(=O)N3CCC(C)CC3)CC2)c(=O)c2sccc21 (stereo not given),-22%[46 µM],.,.
O=C(NC1CC1)c1ccc(CN(c2ccccc2)S(=O)(=O)c2ccccc2)cc1,-6%[46 µM],.,.
Clc1ccc(CCNC(c2ccc(Cl)cc2)c2nnc(-c3ccccc3)o2)cc1 (stereo not given),.,.,6
COC(=O)C(C(=O)Nc1ccccc1C)C1CCCC1 (stereo not given),11%,-83*,3
Nc1ccc(C(=O)Nc2ccco2)cc1,-9%,-100*,3
Cn1c(C(=O)N2CCc3ccccc3C2)cc2oc3ccccc3c21,?,-119*,12
O=C1Nc2ccccc2N(O)N1c1ccc(S(=O)(=O)N2CCCCCC2)cc1,-5%,-82*,.
C[C@@H]1C(=O)O[C@H]2[C@@H](O)[C@@]34[C@H]5CC(C(C)(C)C)[C@]36[C@@H](OC(=O)[C@@H]6O)O[C@@]4(C(=O)O5)[C@@]12O (stereo not given in full),.,.,3
COc1ccccc1C1N(c2cc(Cl)ccc2OC)C(=O)C2CCCN21 (stereo not given),-3%,-106*,2
